Screens (PubChem)
Many of the other results were omitted from the sample, so hits are more common in it than they were.
Tg IFNy HTS – T. gondii growth inhibition with IFN-gamma, primary screen, cell-based | Toxoplasma gondii growth in IFN-gamma-treated host cells; stronger effect = lower value | activity change, negative = inhibition, % (concentration not given with the values) | 3.8% of 69,000 active; in the data active means activity change below about -70%, passing the limit was not always enough;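 further: host cells are HeLa cells infected with Toxoplasma gondii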
An asterisk follows results filed as active; i = inactive; ! = not confirmed by another sample.

SMILES | Tg IFNy HTS
O=C(c1ccco1)N1CCc2c([nH]c3ccccc23)C1c1ccc(F)cc1 (stereo not given) | -39
COc1ccc(-c2nc(NCC3CCN(Cc4ccc(Cl)cc4)CC3)c3ccccc3n2)cc1 | -88
Fc1ccc(C(CCCN2CCN3CCCCC3C2)c2ccc(F)cc2)cc1 (stereo not given) | -62
COCC1CN(CCc2ccccc2)CCN(S(=O)(=O)N(C)C)C1 (stereo not given) | 34
COCCNC(=O)C1=C(C)C(=O)OC12CCN(S(=O)(=O)c1cccs1)CC2 | 35
CN(C)S(=O)(=O)N1Cc2nnn(C)c2C(COCC2CC2)C1 (stereo not given) | 64
CC(=O)Nc1cc(OC(C)=O)c2nonc2c1OC(C)=O | -75*
COc1ccc2c(c1OC)C(=O)O[C@@H]2C1c2c(cc3c(c2OC)OCO3)CCN1C (stereo not given in full) | 18
CN(C)C(=O)CN1CC[C@@H]2CN(Cc3ccsc3)C[C@H]2C1=O | -36
COc1cccc(CNC(=O)c2nc(Nc3ccc(C)cc3)c3ccccc3n2)c1 | -101*
COC(=O)C1CC23C=CNC4CCC5(c6ccccc6NC15C2C)C43 (stereo not given) | -86*
Cc1cccc(NC(=O)NCC(c2cccnc2)c2cn(C)c3ccccc23)c1C (stereo not given) | i
CCN1C(=O)N(C)C(=O)C12CCN(Cc1cc3oc(C)c(-c4ccccc4)c3cc1OC)CC2 | 0
COc1ccc(-c2nc3c(s2)CN(C(=O)Nc2cc(C)ccc2C)CC3)cc1OC | 21
CC(c1cccc(-c2nccc(CCC(F)(F)F)n2)c1)N1CCCC1 (stereo not given) | 13
C[C@@H]1CN([C@@H](C)CO)C(=O)c2cccc(NS(C)(=O)=O)c2O[C@H]1CN(C)Cc1ccc(-c2ccccc2)cc1 | -23
COC1C2CCC1N(C(=O)CCc1ccccc1)CCO2 (stereo not given) | 2
CC(C)c1cccc(NC(=O)Cn2ncc3c(N4CCN(c5ccccn5)CC4)ncnc32)c1 | -93*
CCc1nnc(SCC(=O)Nc2ccc(N3CCN(S(C)(=O)=O)CC3)cc2)o1 | -11
O=C(C1CC(=O)N(C2CCCCC2)C1)N1CCc2nc(-c3ccccn3)[nH]c(=O)c2CC1 (stereo not given) | 96
COc1ccc(CCN(C)CCCOc2ccc(S(=O)(=O)c3c(C(C)C)c4ccccc4n3C)cc2)cc1OC | -73*
CN(CCNC(=O)c1cnc(-c2ccccc2)nc1)S(C)(=O)=O | 5
Cc1ccc(OCc2cc(C(N)=O)oc2C)cc1 | -2
Cc1ccc(CN2CC[C@H]3CN(C4CCOCC4)CCO[C@@H]3C2)o1 | 36
COc1cc2ncnc(Sc3ccc(Cl)cc3)c2cc1OC | 6
SMILES | Tg IFNy HTS
COc1cccc(CC(=O)N2CCC3(CC2)NC(=O)c2ccccc2N3C)c1 | -25
Cc1ccc(NC(=O)C(=O)NCCc2sc(-c3ccccc3)nc2C)c(C)c1 | 91
COCCN1C(=O)CCc2cc(NC(=O)C(C)(C)C)ccc21 | -1
Clc1ccc(CSc2nnc(COc3ccc(Cl)cc3)o2)cc1 | -14
CS(=O)(=O)CC(=O)N1CCO[C@H]2[C@@H](Oc3cccnc3)CC[C@H]21 | -8
CC(C)Oc1cncc(C(=O)N2CCOCC2)c1 | 27
COC(C)c1cccc(-c2cnc(-n3cnnc3)c(C)c2)c1 (stereo not given) | -11
Cc1nc(-c2cn(C(C)C)c3ncccc23)sc1C(=O)N1CCC2(CC1)OCCO2 | -67
Cc1ccc(NC(=O)C(=O)NCCc2csc(-c3cccc(F)c3)n2)cc1 | 53
Cc1csc(NC(=O)CCC2CCCCC2)n1 | -44
Cc1oc(C2CCN(C(=O)Cc3c(F)cccc3Cl)CC2)nc1C(=O)N1CCCC1 | -73*
N#Cc1cccc(CN2CCC3(CC(NS(=O)(=O)C4CC4)C3)C2)c1 (stereo not given) | -2
O[C@H]1CN(c2ncnc3c2CCNC3)C[C@@H]1N1CCOCC1 | -1
COc1cccc(OC)c1C(=O)c1ccncc1 | -24
CCc1ccc(S(=O)(=O)N2CCC3(CC2)NCCN=C3NC2CCCCCC2)cc1 | -52
CC(C)c1nccc(-c2c(-c3ccccc3)ncn2C[C@H]2CCCN2)n1 | -63
CN(Cc1ncc[nH]1)c1nc(-c2cccnc2)nc2c1cnn2C | -6
C[C@H](CO)N1C[C@H](C)[C@H](CN(C)Cc2ccc(Cl)c(Cl)c2)Oc2ccc(NC(=O)C3CCCCC3)cc2CC1=O | -52
CCc1ccc(C(=O)N2CCC3(CC2)Nc2cc(OC)ccc2-n2cccc23)cc1 | 16
O=C1NCC(c2ccccc2)Oc2ccccc21 (stereo not given) | -27
COc1ccc(-c2nnc(-c3nc(Nc4cc(C)cc(C)c4)c4ccccc4n3)o2)cc1 | -101*
O=C(O)c1ccccc1Nc1cccc(C(F)(F)F)c1 | -73*!
O=C(CCn1cnnn1)N1CCC(CCc2ccccc2F)CC1 | 6
CCn1nc(NC(=O)Cc2coc3cc(C)ccc23)cc1C | 37
Cc1nc(-c2ccccc2)sc1C(=O)N1CCCc2ccccc21 | -29
SMILES | Tg IFNy HTS
Cc1ccc(-c2c(-c3ccncc3)cnc3cc(C)nn23)cn1 | 1
O=C(CC1N=C2c3ccccc3N=C(SCc3cccc(F)c3)N2C1=O)NCCc1ccccc1 (stereo not given) | -40
CN(C)Cc1noc2c1CN(Cc1nccn1C)CC2 | -75*
CN(C)C(=O)N1CCC2(CC1)CC(CC(=O)Nc1cccnc1)c1ccccc1O2 (stereo not given) | -113*
CCN1c2cc(Cl)ccc2C(=O)NC12CCN(C(=O)NCc1ccccc1)CC2 | 28
O=C(O)CNS(=O)(=O)c1ccc(-c2ccccc2)cc1 | -3
COc1ccc(CNC(=O)c2ccc(-c3nc(CN4CCc5ccccc54)c(C)o3)cc2)c(OC)c1 | 263
CN(C)C(=O)CNC(=O)c1cc(-c2cnc(N3CCOCC3)nc2)cn1CC1CC1 | 43
COc1cccc(-c2nc(Cn3nnc(C(=O)Nc4cccc(C(F)(F)F)c4)c3C)c(C)o2)c1OC | -17
Cc1nc(CN2CCCCC2CCc2ccc(O)cc2)no1 (stereo not given) | 7
CN1c2ccsc2-c2nc(SCc3ccc(Cl)cc3)ncc2S1(=O)=O | -85*
Cc1ccccc1CC(=O)Nc1ccc(-c2nc(Cn3cccn3)c(C)o2)cc1 | 32
COc1ccc(Cl)cc1NC(=O)c1nc(Nc2ccccc2)c2ccccc2n1 | 84
CN(CCc1cn[nH]c1)C(=O)CCc1ccc(Cl)cc1 | -21
COc1ccc(CCN(C)C2CCCN(c3ccnc(N)n3)C2)cc1OC (stereo not given) | -2
CC(C)(C)NC(=O)c1cc(-c2ccn(C3CCCC3)n2)n2ccccc12 | 63
CC(=O)c1c(C)nc(-c2ccc(C(F)(F)F)cc2)nc1SCc1ccccc1 | -78*
FC(F)(F)c1ccc(N2CCN(Cc3cc(Cl)cc4c3OCOC4)CC2)nc1 | -85*
CCN(CC)CCCNC(=O)C1=C(C)C(=O)OC12CCN(Cc1ccccc1)CC2 | 152
CC(C)c1ccc(CN2CCC(CNC(=O)C3(N)CCC3)C2)cc1 (stereo not given) | -8
Cc1ccc(-n2c(SCc3nc(-c4ccccc4C)oc3C)nc3c(=O)[nH]cnc32)cc1 | 109
Cc1nc(-c2ccccc2)sc1CCNC(=O)c1ccc(Cl)cc1 | i
